Assay results from PubChem BioAssay.
Calls of active or inactive are those of the source.

Assays:
[1] = tested on: Plasmodium falciparum Sir2 (PF13_0152, Sir2A); test: pfSir2 binders on small-molecule microarrays, primary screen, biochemical, small-molecule microarray, 635 nm fluorescence (AID 1098); conditions: small-molecule microarray binding, fluorescence 635 nm; higher = more signal;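 further: score merges spot fluorescence intensity with its signal-to-noise ratio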
[2] = small-molecule microarray binders of probe aDKK1, primary screen, biochemical, biotinylated probe, 635/667 nm fluorescence (AID 1099); conditions: higher = more signal;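 further: score merges 667nm spot fluorescence with signal to noise across triplicate slides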
[3] = small-molecule microarray binders of probe aCHRDL2, primary screen, biochemical, biotinylated probe, 635/667 nm fluorescence (AID 1100); conditions: higher = more signal
[4] = splicing luciferase reporter signal modulators, primary screen, spliceosome inhibition project, cell-based, HEK293, splice +/- reporter (AID 1101); conditions: luminescence, 24 h, higher = more signal, called active from +8 up or from −8 down;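 further: HEK293 cells carrying a splicing-competent luciferase reporter gene; test concentration not given here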
[5] = target: Fibroblast growth factor 10 (Homo sapiens) (UniProt O15520); test: FGF10 binders on small-molecule microarrays, primary screen, biochemical, small-molecule microarray, 635 nm fluorescence (AID 1102); conditions: FGF10 binding, fluorescence 635 nm, higher = more signal
[6] = tested on: glycogen synthase kinase-3 (GSK3A per assay name; protocol says GSK3B); test: GSK3 binders on small-molecule microarrays, primary screen, biochemical, small-molecule microarray, 635 nm fluorescence, GSK3A (AID 1103); conditions: small-molecule microarray binding, fluorescence 635 nm; higher = more signal; further: the record names both GSK3A and GSK3B
[7] = target: Epidermal growth factor receptor (Homo sapiens) (UniProt P00533); test: EGFR binders on small-molecule microarrays, primary screen, biochemical, small-molecule microarray, 635 nm fluorescence (AID 1104); conditions: EGFR binding, higher = more signal;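 further: score merges 667 nm emission intensity with spot signal to noise over triplicate slides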
[8] = target: Follistatin-related protein 3 (Homo sapiens) (UniProt O95633); test: FSTL3 binders on small-molecule microarrays, primary screen, biochemical, small-molecule microarray, 635 nm fluorescence (AID 1105); conditions: FSTL3 binding, higher = more signal;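 further: score merges emission near 667 nm and signal to noise per printed spot across three slides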
[9] = target: Dickkopf-related protein 1 (Homo sapiens) (UniProt O94907); test: DKK1 binders on small-molecule microarrays, primary screen, biochemical, small-molecule microarray, 635 nm fluorescence scan (AID 1106); conditions: DKK1 binding, higher = more signal;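 further: score merges emission near 667 nm with signal to noise over three replicate slides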
[10] = tested on: Inhibin beta A chain (activin A); test: INHBA (activin A) binders on microarrays, primary screen, biochemical, small-molecule microarray, 635 nm fluorescence scan (AID 1107); conditions: small-molecule microarray binding, higher = more signal;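 further: mouse activin A protein probed at 4.33 µg/mL on printed slides; score merges bound-protein fluorescence near 667 nm with spot signal-to-noise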
[11] = tested on: Human papillomavirus type 1a protein E7 (residues 44-93); test: HPV1a E7 fragment binders on microarrays, primary screen, biochemical, small-molecule microarray, residues 44-93, 635 nm fluorescence (AID 1108); conditions: small-molecule microarray binding, fluorescence 635 nm; higher = more signal;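 further: E7 fragment applied at 1 µg/mL in TBST for 1 h at 4 C; score combines spot fluorescence with its signal to noise ratio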
[12] = modulators of HCV replicon luciferase signal, primary screen, HCV replication inhibitor project, Huh7 cells, luciferase reporter (AID 1109); conditions: 48 h, higher = more signal;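 further: huh7 hepatoma cells harbouring a luciferase neomycin HCV replicon reporter; luciferase luminescence as measure of HCV replicon replication; test concentration not given here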
[13] = target: Left-right determination factor 2 (Homo sapiens) (UniProt O00292); test: LEFTY2 binders on small-molecule microarrays, primary screen, biochemical, small-molecule microarray, 635 nm fluorescence scan (AID 1110); conditions: LEFTY2 binding, higher = more signal
[14] = target: Calmodulin-1 (Homo sapiens) (UniProt P0DP23); test: CALM1 binders on microarrays, EGTA buffer, profiling panel, biochemical, small-molecule microarray, Cy5-labelled CALM1 (AID 1111); conditions: Cy5-CALM1 binding fluorescence, higher = more signal;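 further: labelled calmodulin applied in Tris saline Tween buffer holding calcium plus EGTA and DTT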
[15] = target: Calmodulin-1 (Homo sapiens) (UniProt P0DP23); test: calcium-bound CALM1 binders on microarrays, profiling panel, artefact control for SMM control-protein annotation, biochemical, small-molecule microarray, Cy5-labelled CALM1, plus calcium (AID 1112); conditions: Cy5-CALM1 binding fluorescence, higher = more signal;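 further: score merges spot fluorescence with signal to noise from triplicate slides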
[16] = small-molecule microarray binders of probe aWnt5a, primary screen, biochemical, biotinylated probe, 635/667 nm fluorescence (AID 1113); conditions: higher = more signal;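 further: score merges 667 nm fluorescence intensity with signal-to-noise per printed feature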
[17] = small-molecule microarray binders of probe aShh, primary screen, biochemical, biotinylated probe, 635/667 nm fluorescence (AID 1114); conditions: higher = more signal;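 further: probe is biotin-labelled aShh protein from a stem cell growth factor screen; measures binding of labelled protein to compounds printed on the slide; score merges feature fluorescence at 667 nm with signal-to-noise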
[18] = small-molecule microarray binders of probe aNog, primary screen, biochemical, biotinylated probe, 635/667 nm fluorescence (AID 1115); conditions: higher = more signal;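 further: probe is biotinylated aNog protein used at 0.15 µg/mL for 1 h at 4 C; z-score combines 667 nm fluorescence of each spot with its signal to noise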
[19] = target: Torsin-1A-interacting protein 1 (Homo sapiens) (UniProt Q5JTV8); test: LAP1 binders from COS7 cell lysate, primary screen, small-molecule microarray, 635/667 nm fluorescence (AID 1116); conditions: COS7-hLAP1 lysate binding, 635 nm fluorescence, higher = more signal
[20] = target: Alpha-bungarotoxin (Bungarus multicinctus) (UniProt P60615); test: alpha-bungarotoxin binders on microarray, profiling panel, artefact control for SMM control protein annotation, biochemical, small-molecule microarray, Alexa647 label, 635/667 nm fluorescence (AID 1117); conditions: alpha-BTX-A647 binding fluorescence, higher = more signal
Alpha-bungarotoxin (Bungarus multicinctus), sequence (P60615 whole entry, looked up): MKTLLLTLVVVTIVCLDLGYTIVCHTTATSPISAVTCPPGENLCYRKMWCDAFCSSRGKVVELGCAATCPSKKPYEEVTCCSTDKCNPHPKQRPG

Left-right determination factor 2 (Homo sapiens), sequence (O00292 whole entry, looked up): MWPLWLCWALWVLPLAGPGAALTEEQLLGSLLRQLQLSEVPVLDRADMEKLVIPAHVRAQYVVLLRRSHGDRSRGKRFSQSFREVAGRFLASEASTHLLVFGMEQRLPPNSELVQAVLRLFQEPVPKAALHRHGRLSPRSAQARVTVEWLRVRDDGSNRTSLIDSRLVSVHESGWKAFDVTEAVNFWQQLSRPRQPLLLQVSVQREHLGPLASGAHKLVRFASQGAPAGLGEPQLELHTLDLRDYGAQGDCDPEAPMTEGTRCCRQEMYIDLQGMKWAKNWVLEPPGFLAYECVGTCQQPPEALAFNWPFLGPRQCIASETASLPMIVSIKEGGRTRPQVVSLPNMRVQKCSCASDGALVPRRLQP
Follistatin-related protein 3 (Homo sapiens), sequence (O95633 whole entry, looked up): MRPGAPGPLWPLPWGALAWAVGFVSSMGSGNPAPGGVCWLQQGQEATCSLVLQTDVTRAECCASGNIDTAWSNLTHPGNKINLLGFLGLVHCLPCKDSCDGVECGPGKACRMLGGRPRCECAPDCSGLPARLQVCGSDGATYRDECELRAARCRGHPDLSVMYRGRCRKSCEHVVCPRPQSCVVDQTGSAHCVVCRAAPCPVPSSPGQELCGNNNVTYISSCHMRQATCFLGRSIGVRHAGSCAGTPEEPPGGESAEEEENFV
Dickkopf-related protein 1 (Homo sapiens), sequence (O94907 whole entry, looked up): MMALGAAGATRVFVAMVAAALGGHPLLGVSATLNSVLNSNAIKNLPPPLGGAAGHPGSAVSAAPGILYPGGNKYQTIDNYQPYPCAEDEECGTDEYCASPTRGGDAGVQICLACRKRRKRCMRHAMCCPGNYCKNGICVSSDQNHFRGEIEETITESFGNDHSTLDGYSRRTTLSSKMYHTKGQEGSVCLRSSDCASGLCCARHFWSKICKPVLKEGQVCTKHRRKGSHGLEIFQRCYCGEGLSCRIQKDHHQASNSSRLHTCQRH
Torsin-1A-interacting protein 1 (Homo sapiens), sequence (Q5JTV8 whole entry, looked up): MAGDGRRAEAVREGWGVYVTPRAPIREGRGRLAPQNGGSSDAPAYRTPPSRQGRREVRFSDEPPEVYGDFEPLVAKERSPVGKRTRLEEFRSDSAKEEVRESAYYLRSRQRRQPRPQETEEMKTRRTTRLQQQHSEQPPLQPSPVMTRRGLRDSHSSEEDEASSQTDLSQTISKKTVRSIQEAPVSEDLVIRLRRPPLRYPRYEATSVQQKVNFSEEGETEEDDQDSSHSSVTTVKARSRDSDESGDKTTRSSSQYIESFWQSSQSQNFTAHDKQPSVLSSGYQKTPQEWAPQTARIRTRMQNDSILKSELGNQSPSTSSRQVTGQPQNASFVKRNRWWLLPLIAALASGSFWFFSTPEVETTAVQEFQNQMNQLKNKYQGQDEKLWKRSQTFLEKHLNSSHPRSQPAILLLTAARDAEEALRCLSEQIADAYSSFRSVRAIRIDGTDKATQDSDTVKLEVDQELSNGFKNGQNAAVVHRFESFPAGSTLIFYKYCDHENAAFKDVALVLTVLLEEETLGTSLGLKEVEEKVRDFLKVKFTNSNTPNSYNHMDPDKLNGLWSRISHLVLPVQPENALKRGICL
Epidermal growth factor receptor (Homo sapiens), sequence (P00533 whole entry, looked up): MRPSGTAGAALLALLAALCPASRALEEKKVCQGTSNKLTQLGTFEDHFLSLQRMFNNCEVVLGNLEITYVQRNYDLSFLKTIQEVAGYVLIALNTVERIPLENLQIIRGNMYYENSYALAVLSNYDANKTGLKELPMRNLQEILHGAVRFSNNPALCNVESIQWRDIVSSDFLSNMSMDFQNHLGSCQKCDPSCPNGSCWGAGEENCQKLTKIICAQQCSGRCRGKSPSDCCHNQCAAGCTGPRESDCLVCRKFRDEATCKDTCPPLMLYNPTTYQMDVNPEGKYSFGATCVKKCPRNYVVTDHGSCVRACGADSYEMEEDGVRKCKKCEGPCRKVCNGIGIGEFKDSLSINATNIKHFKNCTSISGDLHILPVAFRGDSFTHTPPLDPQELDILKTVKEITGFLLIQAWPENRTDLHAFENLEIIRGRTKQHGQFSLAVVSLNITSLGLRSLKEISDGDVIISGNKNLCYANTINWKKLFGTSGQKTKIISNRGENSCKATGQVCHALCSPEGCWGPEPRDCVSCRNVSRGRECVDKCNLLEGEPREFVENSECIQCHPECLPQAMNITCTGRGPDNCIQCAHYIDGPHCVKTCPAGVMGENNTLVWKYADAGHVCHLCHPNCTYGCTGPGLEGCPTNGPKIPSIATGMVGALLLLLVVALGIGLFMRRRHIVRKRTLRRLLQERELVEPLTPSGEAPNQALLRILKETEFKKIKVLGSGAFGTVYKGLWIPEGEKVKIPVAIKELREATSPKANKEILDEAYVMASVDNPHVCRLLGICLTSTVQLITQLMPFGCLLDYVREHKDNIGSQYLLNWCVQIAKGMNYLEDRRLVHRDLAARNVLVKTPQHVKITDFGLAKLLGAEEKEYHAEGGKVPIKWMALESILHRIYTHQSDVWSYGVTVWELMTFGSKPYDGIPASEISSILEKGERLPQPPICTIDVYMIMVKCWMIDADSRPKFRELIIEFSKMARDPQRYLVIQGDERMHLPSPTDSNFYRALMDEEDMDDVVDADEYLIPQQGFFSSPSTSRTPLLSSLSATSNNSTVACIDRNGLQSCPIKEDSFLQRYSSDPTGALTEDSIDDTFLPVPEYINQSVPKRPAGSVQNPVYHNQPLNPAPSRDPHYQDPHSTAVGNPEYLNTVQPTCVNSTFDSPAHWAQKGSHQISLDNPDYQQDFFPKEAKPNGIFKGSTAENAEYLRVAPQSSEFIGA
Fibroblast growth factor 10 (Homo sapiens), sequence (O15520 whole entry, looked up): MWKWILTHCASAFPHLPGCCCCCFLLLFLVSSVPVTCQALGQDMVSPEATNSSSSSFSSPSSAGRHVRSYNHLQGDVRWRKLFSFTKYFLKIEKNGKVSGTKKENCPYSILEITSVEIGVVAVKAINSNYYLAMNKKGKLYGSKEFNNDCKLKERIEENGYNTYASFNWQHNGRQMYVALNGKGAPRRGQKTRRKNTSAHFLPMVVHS

Structure (SMILES) | composite z-score [1] | composite z-score [2] | composite z-score [3] | z-score [4] | composite z-score [5] | composite z-score [6] | composite z-score [7] | composite z-score [8] | composite z-score [9] | composite z-score [10] | composite z-score [11] | z-score [12] | composite z-score [13] | composite z-score [14] | composite z-score [15] | composite z-score [16] | composite z-score [17] | composite z-score [18] | composite z-score [19] | composite z-score [20]
CC1CC/C=C\[C@H]2OC34C=CCN(Cc5ccccc5)C(=O)[C@H]3N(CCO)C(=O)[C@@H]4C2C(=O)O1 (stereo not given in full) | 1.59 | -0.0038 | 0.681 | 0.229 (inactive) | 0.237 | -0.252 | -1.11 | -1.07 | -0.798 | 1.23 | 0.442 | -0.0892 | -0.51 | -0.556 | 0.0116 | 0.0597 | -0.0035 | 0.0169 | 1.62 | -0.4
COc1ccccc1CN1C(=O)c2ccccc2[C@@H](C(=O)NCC(C)C)[C@@H]1c1ccc(CO)cc1 | 1.05 | 0.543 | 0.705 | -0.8 (inactive) | 0.773 | -0.0674 | -0.318 | 0.0144 | 0.213 | 0.002 | 1.05 | -0.541 | 0.13 | 0.139 | -0.0968 | -0.196 | -0.776 | -0.0069 | 0.741 | -0.544
C[N+](C)(C)CCCCCCNC(=O)[C@@H]1C[C@@H]2C(=O)NCC(=O)N2[C@@H]1c1ccc(O)cc1 | 1.43 | -0.171 | 0.135 | 0.605 (inactive) | 0.963 | 0.657 | 0.0357 | 1.39 | 1.19 | 0.277 | 1.33 | 1.33 | 0.549 | 0.334 | -0.431 | -0.124 | -0.244 | -0.196 | 1.03 | 1.9
COC(=O)[C@@]1(Cc2ccccc2)[C@H]2c3cc(C(=O)N4CCCC4)n(CCO)c3C[C@H]2CN1C(=O)c1ccccc1 | 0.346 | 2.22 | 1.5 | -1.88 (inactive) | 0.615 | 0.343 | 0.414 | 1.14 | 0.337 | 0.305 | 0.34 | -1.02 | 0.167 | 2.71 | 1.07 | 0.853 | 0.436 | 0.922 | 3.95 | 1.48
CO[C@H]1O[C@H](CO)[C@@H](OC(=O)c2ccc(Br)cc2)[C@@H]2OC(=O)[C@H](Cc3cccc(Br)c3)C/C=C/C[C@@H](Cc3cccc(Br)c3)C(=O)O[C@@H]12 | 0.418 | 0.649 | 0.78 | 0.0118 (inactive) | 1.04 | 0.559 | 0.194 | 0.914 | 0.189 | 0.602 | 0.549 | -2.15 | 0.985 | 0.622 | 0.0872 | -0.113 | 0.317 | -0.172 | 0.323 | 0.867
COCCCNC(=O)[C@]1(Cc2ccccc2CN=[N+]=[N-])N=C(c2ccc(OCCCO)cc2)O[C@@H]1c1ccccc1CN=[N+]=[N-] | 1.59 | 1.35 | 1.25 | 0.438 (inactive) | 0.944 | 1.19 | 0.119 | 0.07 | -0.214 | 0.413 | -0.113 | -2.54 | 0.0705 | 1.85 | 0.945 | 0.19 | 0.417 | 1.92 | 2.09 | 1.3
COc1ccc(CCNC(=O)[C@@H]2c3ccccc3C(=O)N(Cc3ccccc3)[C@H]2c2ccc(CO)cc2)cc1 | 1.23 | -0.0548 | 0.693 | -0.575 (inactive) | 0.847 | 0.432 | -0.25 | 0.84 | -0.0051 | 0.309 | 1.43 | -1.17 | 0.117 | -0.0056 | -0.904 | -0.0512 | -0.0813 | -0.293 | 1.15 | 0.36
COc1ccc(C#Cc2ccc3c(c2)[C@]2(C(=O)N3)[C@H](c3ccc(OCCO)cc3)N3[C@H](c4ccccc4)[C@H](c4ccccc4)OC(=O)[C@H]3[C@@H]2C(=O)N2CCN(c3ncccn3)CC2)cc1 | 1.12 | -0.0149 | -0.275 | -0.188 (inactive) | 0.214 | 0.693 | 0.176 | 0.602 | 0.0015 | 0.433 | 1.25 | -1.18 | 0.201 | 1.91 | 0.722 | -0.252 | -0.262 | -0.474 | 0.45 | 0.235
COC(=O)[C@@]1(Cc2ccc(OC)cc2)[C@H]2c3cc(C(=O)N4CCCC4)n(CCc4ccc(O)c(OC)c4)c3C[C@H]2CN1C(=O)c1ccccc1 | -0.0995 | 0.527 | 1.09 | -0.928 (inactive) | -0.317 | -0.175 | -0.481 | -0.892 | -1.13 | 1.04 | 0.333 | -0.917 | -0.448 | 0.346 | 0.225 | 0.114 | 0.03 | 1.03 | 0.39 | 0.184
C=C(/C(=C/C[C@@H](OC(=O)c1ccncc1)c1cccc(OCCO)c1)c1cc(C(=O)OC)ccc1OC)C(C)C | 1.57 | -0.17 | -0.115 | -0.71 (inactive) | 0.709 | 0.366 | -0.0516 | 0.59 | 0.0661 | 0.635 | 0.903 | -2.94 | 0.521 | 0.0576 | -0.412 | -0.101 | 0.131 | 0.0051 | 1.11 | 0.462
COCCCNC(=O)[C@@]1(Cc2ccccc2N=[N+]=[N-])N=C(c2ccc(OCCCO)cc2)O[C@H]1c1ccccc1CN=[N+]=[N-] | 0.953 | 1.19 | 1.18 | -0.456 (inactive) | 1.43 | 1.21 | 0.0402 | 0.511 | -0.338 | 1.21 | 1.44 | -2.86 | 0.0627 | 0.941 | 0.0507 | 0.0676 | 0.551 | 1.47 | 1.54 | 1.71
CN(C)CCCCCCNC(=O)[C@@H]1C[C@@H]2C(=O)NCC(=O)N2[C@@H]1c1ccc(O)cc1 | 1.25 | -0.0528 | -0.29 | -0.326 (inactive) | 1.4 | 1.36 | 0.59 | 1.46 | 1.19 | 0.678 | 1.33 | 0.589 | 0.932 | -1.53 | -1.89 | 0.0785 | 0.46 | -0.213 | 1.96 | 1.83
C=CCOC(=O)[C@@H]1[C@H]2C(=O)O[C@H](c3ccccc3)[C@H](c3ccccc3)N2[C@H](c2ccc(OCCOC(=O)[C@@H]3C[C@@H]4C(=O)N5CCC[C@H]5C(=O)N4[C@@H]3c3cccc(OCCO)c3)cc2)[C@@]12C(=O)Nc1ccc(I)cc12 | 1.04 | -0.297 | -0.121 | -0.64 (inactive) | 1.18 | 1.12 | 0.754 | 1.11 | 1.1 | 0.607 | 1.31 | -1.01 | 0.56 | 1.25 | -0.141 | -0.0718 | -0.264 | -0.342 | 0.972 | 1.11
